Bioassay records (PubChem BioAssay)
The list is not random: actives were taken first. Their share in the collection is about 1.5%.
MazEF act: activators of E. coli MazEF toxin-antitoxin RNase, primary screen, biochemical, fluorescence, uHTS. FAM/BHQ RNA-DNA oligo cleavage fluorescence, 5 h. Endoribonuclease toxin MazF (Escherichia coli (strain K12)), P0AE70. activation, % at 20 µM. AID 504720, 2011. 350,000 tested, 0.32% active; in the data active means activation above about 50%
Target sequence (P0AE70 whole entry, looked up): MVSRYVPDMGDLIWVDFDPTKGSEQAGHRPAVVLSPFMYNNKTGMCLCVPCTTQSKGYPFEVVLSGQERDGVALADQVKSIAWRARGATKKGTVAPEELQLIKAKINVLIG
VHR inh abs: VHR1 phosphatase inhibitors, primary screen, biochemical, absorbance, uHTS | recombinant VHR phosphatase, pNPP absorbance | Dual specificity protein phosphatase 3 (Homo sapiens), P51452 | 290,000 tested, 0.52% active | inhibition, % at 13.3 µM; in the data active means inhibition above about 50%
Target sequence (P51452 whole entry, looked up): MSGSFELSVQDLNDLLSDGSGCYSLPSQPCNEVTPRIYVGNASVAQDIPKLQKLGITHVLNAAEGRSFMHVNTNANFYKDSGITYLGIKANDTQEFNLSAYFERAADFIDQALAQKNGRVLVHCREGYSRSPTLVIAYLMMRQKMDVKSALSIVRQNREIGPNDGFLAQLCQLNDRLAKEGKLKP
Mtb hypoxia inh: PubChem AID 1159583; 300,000 tested, 0.1% active; fluorescence inhibition, % (test concentration not listed); M. tuberculosis hypoxia-regulated fluorescent reporter, fluorescence; in the data active means fluorescence inhibition mostly above about 23%, no sharp cut-off; inactive means mostly below about 17%
PrP 5UTR inh: inhibition of PrP 5' UTR reporter expression; cell-based PrP 5' UTR mRNA reporter, plate reader; inhibition, % (no concentration beside the values); 340,000 tested, 0.35% active; in the data active means inhibition above about 52%; further: 0 = median of the neutral control wells
SARS 3CLpro inh: SARS-CoV 3CLpro protease inhibitors, primary screen, biochemical, quenched FRET. Replicase polyprotein 1ab (Severe acute respiratory syndrome coronavirus), P0C6X7. recombinant SARS-CoV 3CLpro, quenched FRET peptide cleavage. inhibition, % at 6 µM. 290,000 tested, 0.14% active. AID 1706, 2009; in the data active means inhibition above about 12%
PrPC surface inh: inhibitors of human cell surface prion protein PrPC, primary screen, cell-based, TR-FRET | inhibition, % at 13.8 µM | TR-FRET read-out | Major prion protein (Homo sapiens), P04156 | 370,000 tested, 0.43% active | AID 720596, 2013; in the data active means inhibition above about 24%; further: 0% = median of the test wells and 100% = reference compound wells
PrP 5UTR single: prion 5' UTR mRNA inhibition, cherry-pick retest; shares compounds with PrP 5UTR inh; cell-based prion protein 5' UTR reporter, plate reader; inhibition, % at 2.5 µM; 1,100 tested, 48% active; AID 504592, 2011; in the data active means inhibition above about 54%; inconclusive means no clear call, values can overlap the other calls
* marks the source's active call; other numbers are inactive results; ? = inconclusive; / = not tested or not shown.

SMILES	MazEF act	VHR inh abs	Mtb hypoxia inh	PrP 5UTR inh	SARS 3CLpro inh	PrPC surface inh	PrP 5UTR single
Cc1ccc(CNC(=O)Cn2ncn3cccc3c2=O)cc1	7.1	-10.2	5.3	-5.4	-2.9	0.4	/
COC(=O)c1ccccc1NC(=O)Cn1c(-c2nonc2N)nc2ccccc21	-0.2	-5.0	5.3	70.3*	0.1	/	90.7*
COC(=O)C1=C(c2ccc(F)cc2F)CC2CCC1N2C(=O)N1CCCCC1 (stereo unspecified)	/	/	8.4	/	/	/	/
COC(C(=O)C(O)C(C)O)C1Cc2cc3cc(OC4CC(OC5CC(O)C(O)C(C)O5)C(O)C(C)O4)c(C)c(O)c3c(O)c2C(=O)C1OC1CC(OC2CC(OC3CC(O)C(OC)C(C)O3)C(O)C(C)O2)C(O)C(C)O1 (stereo unspecified)	-38.1	/	/	69.5*	/	0.1	70.8*
COC(=O)[C@@]12CCCCN1C(c1ccc(-c3cccc(Cl)c3)c(OC)c1)C1C(=O)N(C)C(=O)C12 (stereo partly specified)	/	/	0.7	/	/	/	/
O=C(CSc1nnnn1-c1cccc2ccccc12)NC(C(=O)O)(c1ccccc1)c1ccccc1	-11.0	-17.0	4.8	-17.5	7.7	2.3	/
O=C(NC(Cc1ccccc1)C(=O)OCc1ccccc1)c1nc[nH]c1C(=O)N1CCc2ccccc2C1 (stereo unspecified)	/	/	12.0	/	/	/	/
COC(=O)c1nc(N)sc1-c1ccccc1	2.9	-16.1	/	-16.7	1.7	-9.2	/
CC(CC(=O)N(C(C)C)C(C)C)=NNC(=O)c1ccccc1Br	/	/	9.8	/	/	/	/
c1cc2c(cc1C1=NNC(=NC3CC3)SC1)OCCO2	8.3	9.0	19.6	90.8*	6.0	-5.2	91.2*
O=C(CSCc1nc2ccccc2[nH]1)Nc1ccccc1	7.0	6.2	5.3	78.3*	-1.8	-1.6	-4.6
CCN(CC)c1ccc2cc(-c3nnc(-c4ccc(Br)cc4)o3)c(=O)oc2c1	/	/	/	/	-4.5	/	/
Cc1ccc(C(=O)O/N=C(\N)c2ccccn2)cc1	7.1	26.0	3.0	87.0*	0.2	-8.5	94.0*
CCCCN(CCCC)CCCNC(=O)Cn1cc2c(n1)-c1c(oc(C(=O)N3CCCC3)c1C)CC2	2.4	28.7	3.0	-22.3	-2.9	-4.9	/
Cn1cccc1CC(=O)NN=Cc1cccc([N+](=O)[O-])c1	/	/	-6.1	/	/	/	/
COc1cccc(-c2nc3n(n2)C(c2cccs2)C(C(=O)Nc2cccnc2)=C(C)N3)c1 (stereo unspecified)	1.5	19.3	/	85.2*	-1.1	-6.8	4.7
N#CCC(=O)NN=Cc1cc([N+](=O)[O-])ccc1N1CCCC1	/	/	-5.4	/	/	/	/
COc1ccc(-c2nc(-c3cccnc3)no2)cc1	0.9	13.8	3.6	-164.9	-0.8	1.8	/
C[C@H](CO)N1C[C@H](C)[C@@H](CN(C)C(=O)Nc2ccccc2)Oc2c(NC(=O)c3ccncc3)cccc2C1=O	4.3	/	-6.0	62.4*	/	-3.7	-25.1
Cc1cc(C(=O)Nc2ccc(Br)cn2)sc1C	6.3	/	20.1	-92.8	/	23.8	/
Cc1ccc(-c2cc(C(=O)N/N=C/c3c(C)nn(-c4ccccc4)c3C)[nH]n2)cc1	/	-16.2	/	70.2*	2.7	21.9	88.4*
CN1C(CCl)Nc2cc(Cl)c(S(N)(=O)=O)cc2S1(=O)=O (stereo unspecified)	-1.7	/	/	76.7*	/	3.2	-14.9
CCOC(=O)COc1c(C=NOC)cc(Cl)cc1OC	/	/	1.3	/	/	/	/
C[C@H]1[C@@H](OS(=O)(=O)O)C[C@@H]2C[C@H]([C@@H](O)c3cc(=O)[nH]c(=O)[nH]3)NC3=NC[C@H]1N32	3.5	/	/	60.7*	/	/	66.0*
O=C(NN=Cc1nn(-c2ccccc2)cc1-c1ccccc1)c1ccncc1	/	/	21.9	/	/	/	/
SMILES	MazEF act	VHR inh abs	Mtb hypoxia inh	PrP 5UTR inh	SARS 3CLpro inh	PrPC surface inh	PrP 5UTR single
CCN1C/C(=C\c2cccc([N+](=O)[O-])c2)C(=O)/C(=C/c2cccc([N+](=O)[O-])c2)C1	-2.2	7.4	12.3	63.0*	-2.2	0.4	60.8*
CCOC(=O)c1oc2nc(C)c3c(c2c1N)CC(C)(C)OC3	2.7	-0.2	6.5	-24.4	3.5	-1.4	/
CC(C)COc1cccc(-c2cc(C(=O)NN=Cc3ccncc3)c3ccccc3n2)c1	/	/	-6.0	/	/	/	/
O=C(O)c1cc(S(=O)(=O)N2CCOCC2)c(Sc2ccccn2)cc1Sc1ccccn1	-0.3	25.8	/	68.8*	-3.7	-3.0	16.2
O=C(Nc1nc2cc3c(cc2s1)OCCO3)c1ccco1	5.3	-0.2	/	78.5*	-3.9	0.9	80.6*
Cc1nn(-c2ccccc2)c2c1CC(=O)Nc1ccccc1-2	1.9	/	/	64.4*	/	12.4	80.0*
Cc1c(N(C)CS(=O)(=O)O)c(=O)n(-c2ccccc2)n1C	6.8	/	10.7	57.8*	/	-2.2	-25.6
CC1(C)Oc2cc3oc(-c4cc(O)cc(O)c4)cc3cc2CC1O (stereo unspecified)	14.3	/	/	70.7*	/	-9.5	?
Cc1csc(NC(=O)c2cn3ccccc3n2)n1	4.7	1.5	1.3	75.9*	-1.6	0.7	?
CCN1C(=O)C(=C2C=Cc3cc(C)ccc3N2CC)OC1=S	/	/	23.1	/	/	/	/
CC(=NNC(=O)CSc1nc(C)[nH]c1[N+](=O)[O-])c1ccc(F)cc1	/	/	3.2	/	/	/	/
Cc1ccc(CCC(=O)Nc2ncc(Cc3cccc(Cl)c3Cl)s2)o1	-0.9	17.6	2.2	53.0*	3.1	-1.4	88.7*
CC(=O)OC(C)(C)/C=C/C(=O)[C@](C)(O)C1[C@H](O)C[C@@]2(C)C3CC=C4C(C[C@H](O)C(=O)C4(C)C)[C@]3(C)C(=O)C[C@]12C (stereo partly specified)	-0.1	/	/	83.6*	/	/	89.9*
Cc1ccccc1C(=O)N=c1ccn(-c2nc3ccccc3nc2NS(=O)(=O)c2ccc(F)cc2)cc1	-4.9	5.7	13.5	-8.7	8.0	-8.6	/
NNC(=S)NC1CCCCC1	8.3	16.9	-4.7	79.9*	2.7	6.2	-18.1
Cc1cc(C2=NNC(=NC3CC3)SC2)c(C)n1-c1ccccc1F	0.6	8.2	-3.3	94.3*	1.4	6.7	96.2*
Cc1ccc(/C=C2\SC(=S)N(CCCC(=O)NNC(=O)c3ccccc3O)C2=O)cc1	-21.2	16.5	/	52.8*	3.0	0.0	75.0*
COc1ccc(-n2ncc3c(N(C)C4CCCCC4)ncnc32)cc1	12.5	33.0	0.1	77.6*	-1.2	12.0	65.5*
